About 83,000 compounds went through this panel and 20% of them were active in at least one assay; those are over-represented in the sample as a whole.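 Each cell line was grown in a 96-well plate and treated with one concentration of compound for 48 hours. Values below 10 were considered active.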 A number with no mark means an inactive call. Calls of active or inactive are those of the source.

The test deals with LOX IMVI melanoma. Put plainly: NCI-60 one-dose screen, 48 h (100 = growth as untreated, 0 = no growth, -100 = all killed). The conditions noted are these: 10 µM unless noted. Here is the method: Growth inhibition of the LOX IMVI human tumor cell line is measured as a screen for anti-cancer activity. Cells are grown in 96 well plates and exposed to the test compound for 48 hours. Compounds are tested at a single concentration, which is 10^-5 M for most compounds. The reported endpoint is percent growth (GI% or GIPRCNT), where numbers from 0 - 100% represent growth inhibition, and numbers from -100% - 0 represent cell death. For example, a value of 40 represents 60% growth inhibition. A value of 0 means no net growth occurred over the course of the experiment. A value of -40 indicates 40% of cells at the beginning of the experiment died by the end of the experiment. A value of -100 means all cells are dead at the end of the experiment.
NCI-60 Human Tumor Cell Lines Screen was performed using the standard one-dose NCI protocol, which is described in more detail at https://dtp.cancer.gov/discovery_development/nci-60/default.htm.
Compounds with GIPRCNT values below 10 were considered active. Activity score was based on GIPRCNT using the following formula: […]
Score is 0 for GIPRCNT values of 100 or above, 50 for GIPRCNT values of 0, and 100 for GIPRCNT values of -100.
Take `Cn1c(-c2c(N)n(Cc3ccc(C(F)(F)F)cc3)c3nc(C#N)c(C#N)nc23)nc2ccccc21`: the growth is 2.4% (active).
The figure for `O=C(c1ccccc1)c1c(/C=C/c2ccccc2)nc2ccccc2c1/C=C/c1ccc(Br)cc1` is 90.6%; for `O=C(CCc1nnc(CN(c2ccccc2)c2ccccc2)o1)c1nc2ccccc2[nH]1` it is 80.3%; for `Cc1c(C(=O)OC(=NC2CCCCC2)NC2CCCCC2)sc2c1c(=O)nc1c(C#N)n[nH]n12` it is 94.8%.
Take `O=Cc1ccc(O)c2ncccc12`: the growth was -68.5% (active).
The figure for `Cc1cc(NCc2cc(Nc3ccnc4cc(Cl)ccc34)ccc2F)nc(N2CCSCC2)n1` is -89.2% (active).
With `O=C(O)C1CCC(=O)N1C(=O)OCc1ccccc1` (stereo not given), the growth was 98%.
The result for `C=CCSc1nc2ccccc2cc1/C=N/O` reads 85.9%.
The figure for `O=C1CC(N2C(=O)/C(=C/C(Cl)=C\c3ccc([N+](=O)[O-])cc3)SC2=S)C(=O)N1c1ccc(O)cc1` (stereo not given) is -83.7% (active); for `Cc1cc(NCc2cc(Nc3ccnc4cc(Cl)ccc34)ccc2F)nc(N2CCCC2)n1` it is -92.8% (active).
In the case of `COC(=O)c1c2c(c(C)[n+]([O-])c1C)C(=O)C(NCc1ccc(F)c(Cl)c1)=CC2=O`, the growth was 9.57% (active).
The result for `CC(=O)N1C(=S)NC(=O)C1Cn1c(-c2ccccc2)nc2ccccc21` (stereo not given) reads 95.8%; that for `Cc1cc(NCc2cc(Nc3ccnc4cc(Cl)ccc34)ccc2F)nc(N2CCN(c3ccccc3)CC2)n1`, -84.6% (active); that for `N#C/C(=C\c1ccc(-c2ccccc2F)o1)c1nc(-c2ccco2)cs1`, 93.7%.
As for `CN(C)c1ccc(-c2ccc3[nH]c(=O)nc(-c4ccccc4)c3c2)cn1`, the growth was 38.5%.
The figure for `O=c1ssc(Cl)c1-c1ccccc1` is 92.5%; for `O=C(Nc1ccc(-n2cc(-c3ccncc3)c(-c3ccc(Cl)c(O)c3)n2)cc1)N1CCOCC1` it is 98%.
The figure for `O=c1ccn2nc3ccccc3c2[nH]1` is 96.3%.
In the case of `CCN(CC)CCCCCCNc1cc(OC)c(Cl)c2cccnc12`, the growth was 55.7%.
In the case of `CC1OC(O[C@H]2/C=C/C=C/C=C/C=C/C=C/C=C/C=C/[C@H](C)[C@@H](O)[C@@H](C)[C@H](C)OC(=O)CC(O)CC(O)CCC(O)C(O)CC(O)C[C@]3(O)C[C@H](O)C(C(=O)O)C(C2)O3)C(O)[C@H](N)C1O` (stereo not given in full), the growth was -12% (active).
Turning to `N=C1C(c2nc(-c3ccc(Br)cc3)cs2)=C(O)CN1CC1CCCO1` (stereo not given), the growth is 60.7%.
`C=C1C(=O)O[C@H]2[C@H]1CC/C(CNC(=O)/C=C/c1ccc(Cl)cc1Cl)=C\CC[C@@]1(C)O[C@@H]21`: the growth was -97.2% (active).
The result for `CC(C)Sc1nc(NNC(N)=S)c(C#N)c(-c2ccc(F)cc2)n1` reads 98.6%; that for `Cc1cc(NCc2cc(Nc3ccnc4cc(Cl)ccc34)ccc2F)nc(Cl)n1`, 34.9%.
On to `Clc1cccc(Cl)c1C(Nc1nc2ccccc2s1)Nc1nc2ccccc2s1`, for which the growth is 86.1%.
Take `COc1c(CCC[P+](c2ccccc2)(c2ccccc2)c2ccccc2)cc2c(c1OC)OCO2`: the growth was 15.9%.
The figure for `CN(C)CC1C(=O)O[C@H]2[C@H]1CC/C(COC(=O)c1cc3ccccc3[nH]1)=C\CC[C@@]1(C)O[C@@H]21` (stereo not given in full) is -92.7% (active); for `C=C1C(=O)O[C@H]2[C@H]1CC/C(COC(=O)C(=O)c1c[nH]c3ccccc13)=C\CC[C@@]1(C)O[C@@H]21` it is -81.1% (active).
For `CCN(CC)c1ccc2nc3c4ccccc4c(=NC(=O)c4ccccc4-c4c5ccc(N(CC)CC)cc5[o+]c5cc(N(CC)CC)ccc45)cc-3oc2c1`, the growth is -30.4% (active).
The result for `O=C(NCCCNc1cc(-c2cn(-c3ccccc3)nc2-c2cccc(O)c2)ccn1)c1cccc(O)c1` reads 54.1%; that for `COc1cccc(-c2nn(-c3ccccc3)cc2-c2ccnc(NCCNC(=O)Nc3cccc(C(F)(F)F)c3)c2)c1`, -77.3% (active).
The result for `CCCCN(CCCC)CC(C)(C)C(O)c1ccc(OC)c2ccccc12` (stereo not given) reads 66.6%.
Regarding `CC(=O)OC[C@H]1OC(Sc2sc(C(=O)c3ccc(Br)cc3)c(N)c2-c2nc3ccccc3s2)[C@H](OC(C)=O)[C@@H](OC(C)=O)[C@@H]1OC(C)=O` (stereo not given in full), the growth was 37.1%.
For `COc1ccc(-c2nc3c(N)c(CO)c(C)nc3o2)cc1`, the growth was 93.5%.
The figure for `CCN(CC)c1ccc(C(=O)c2ccc(N(CC)CC)cc2)cc1` is 32.6%; for `N/C(=N\c1nc2ccccc2s1)NC(=O)Nc1cccc(Cl)c1` it is 38.9%.
Take `COC(=O)CCC1=C(C)C2=NC1=CC1=NC(=CC3=NC(=Cc4[nH]c(/c(=C(/C)O)c4C)=C2)C(C(C)=O)=C3C)C(C)=C1CCC(=O)OC`: the growth is 96%.
The result for `COc1ccc(-c2cc(-c3cc(OC)ccc3OC)nc(SCC(=O)c3ccccc3)c2C#N)cc1` reads 92.1%; that for `N=c1sc(Cc2ccc(Cl)cc2)cn1CC(=O)c1ccc(F)cc1`, 33.2%.
In the case of `Cn1c2c(c3ccc(Cl)c(Cl)c31)C(C#N)C1(CCNCC1)NC2=O` (stereo not given), the growth is 14.2%.

(Values after PubChem BioAssay (NCI).)
